Source: PubChem BioAssay
This is one part of a sample in which hits are shown more often than they occur.
Pf Dd2 growth = Plasmodium falciparum Dd2 growth inhibition; P. falciparum Dd2 growth, SYBR Green, 72 h; Potency, µM (top dose mostly 28.9 µM), without a hit: at the highest dose activity, negative = inhibition, hits mostly inhibitors; 120,000 compounds, 4.3% hits; AID 1347417; active = well fitted inhibition curve with a large enough effect;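 note: plate controls were DMSO vehicle for no effect and reference drug for full effect; nearly all actives have a fitted effect of over 65% in size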
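Readout: SYBR Green fluorescence, 485 nm excitation, 535 nm emission, after ~16 h lysis at 37C. Before that, Dd2-infected red cells (2.5% hematocrit) grew 72 h with compound, 29 uM top final concentration.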
Active calls of the source: *; i = inactive; [ ] = remark or other dose. Potency is the fitted concentration of half-maximal effect.

SMILES	Pf Dd2 growth
Cn1nccc1C(O)c1cc2n(n1)CCN(Cc1nc(C3CC3)no1)C2 (stereo not given)	4%
Cc1nnc2n1CCC(N(C)C(=O)CCc1ccccc1)CC2 (stereo not given)	6%
O=C(Cc1ccsc1)N1CCC2(CC1)CN(c1ccncn1)CC2CO (stereo not given)	-15%
CS(=O)(=O)c1ccc(CC(=O)N2CCCC(c3cccc(C(=O)O)c3)C2)cc1 (stereo not given)	-17%
CC[C@H]1CN(C(=O)c2ccnc(Cl)c2)CC[C@H]1CC(=O)N(C)CC#N	26%[44.1 µM]
O=C(c1ccc(C(F)(F)F)cc1)N1CCC(n2c(=O)[nH]c3ccccc32)CC1	-23%
CC(=O)C1=C(c2ccc(Cl)cc2)N(C(C)=O)n2c(nnc2C2CCCCC2)S1	1µM*
Cc1cc(Br)ccc1NC(=O)c1c(C)oc2ncnc(N3CCCCC3)c12	-1%
CC(C)CC(=O)N1CCC(N2CC(OCC3CC3)C23CCOCC3)CC1 (stereo not given)	-20%
Cc1cc(CNC(=O)Cn2nc(-c3ccccc3)n(-c3ccccc3)c2=O)on1	1%
COCCCNc1ncnc2onc(-c3ccc(F)cc3)c12	123%
COc1ccc(CN2CCC(CO)(CN3CCCC3)CC2)cc1C	i
Cc1ccc(NC(=O)Cn2c(-c3ccccc3)nc(C)cc2=O)c(C)c1	i
O=C(c1ncn[nH]1)N1C[C@@H](COCC2CC2)[C@H](c2ccccn2)C1	12%
CC(C)C[C@@H]1N[C@H](C(=O)NC2CCC2)Cc2c[nH]c3cccc1c23	-16%[44.1 µM]
CC(=O)Nc1ccc(NC(=O)c2ccc3c(c2)N(Cc2cccc(Cl)c2)C(=O)c2ccccc2S3(=O)=O)cc1	-25%
Cc1ccc(C)c(Cn2c(=O)n(Cc3ccc4c(c3)OCO4)c(=O)c3oc4ccccc4c32)c1	37%
CC(C)c1noc(-c2cn(C3CCN(C(=O)c4ccc(F)c(F)c4)C3)nn2)n1 (stereo not given)	44%
COc1ccc(NC(=O)[C@@H]2C[C@H](c3ccc(F)cc3)N(Cc3csc(C)n3)C2)cc1	-14%[44.1 µM]
COc1ccc(-c2nnc3n2CCN(C(=O)c2ccc(F)cc2)C3)cc1	-2%
O=C1N(c2ccccc2)C[C@H]2CN(Cc3ncc[nH]3)CCN12	1%[44.1 µM]
CC(C)Cn1nc2n(c1=O)CCN(S(=O)(=O)c1cccs1)CC2	-7%
COc1ccc(C(=O)N2CCC3(CC2)CCC(O)(CN(C)C)CC3)cc1	-20%
Cc1ccc(NS(=O)(=O)c2ccccc2)c(=O)n1CC(=O)NC(C)c1ccccc1 (stereo not given)	i
c1ccc(CCCN2CC[C@H](c3nc4ccccc4[nH]3)C2)cc1	i
SMILES	Pf Dd2 growth
Cc1cnc(CC2CCCN(C(=O)c3cccnc3)C2)n1Cc1ccc(F)cc1 (stereo not given)	i
CCN1CCN(c2nc3c(s2)CN(C(=O)COC)CC3)CC1	i
O=C(NCc1ccc2c(c1)CCN2C(=O)c1ccccc1)c1ccc(Br)o1	i
c1ccc(Nc2ncc(-c3ccccc3)c3c2OCC3)cc1	22µM*
C=CCNC(=O)CCc1nnc(-c2cccc(OC(C)C)c2)[nH]c1=O	i
COc1ccccc1C(=O)N1CCC(N2Cc3cnc(C)n3C2=O)CC1	i
CCC(=O)C1=C(c2ccc(Cl)cc2)N(C(=O)CC)n2c(C)nnc2S1	2.8µM*
CC#CC(=O)N1CCCC(N2CCN(c3cccc(Cl)c3)CC2)C1 (stereo not given)	-13%
O=C(CN1CCCC1=O)NC1CCN(Cc2ccccc2)CC1	-24%
CCN1c2cc(C(=O)NCc3ccc(F)cc3)ccc2C(=O)N2CCCCCC21 (stereo not given)	i
CCC1=Nc2cc(C(=O)NCc3ccc(F)cc3)ccc2Sc2ccc(C)cc21	5.6µM*
CCN(CC)C(=O)CSc1nc(-c2ccccc2F)nc2c1Cc1c(CO)cnc(C)c1O2	11µM*
COc1ccc(C(=O)NC2CCN(c3cc(-c4ccc(OC)cc4)[nH]n3)C2)cc1 (stereo not given)	-10%
c1ccc(CNC[C@H]2Cn3c(-c4ccc5c(c4)OCCO5)cnc3CO2)cc1	11µM*
COc1ccc(CCNC(=O)Cn2cccc2-c2nc(-c3ccc4c(c3)OCO4)no2)cc1OC	0%
Cn1nnnc1SCCCNCc1cc(Br)ccc1OCc1ccccc1	11µM*
O=C(Nc1ccccc1F)N1CCC(Oc2ncccc2C(=O)N2CCOCC2)C1 (stereo not given)	61%
O=C(C1CCCC1)N1Cc2ccccc2CC2(CCN(CC3CCOCC3)C2)C1 (stereo not given)	7.1µM*
Cc1ccccc1-c1nocc1CCC(=O)O	i
COc1cccc(OCc2nc3c(n2Cc2ccccc2)C(=O)N(CCOc2ccccc2)CCN3)c1	-19%
COc1ccccc1CN1Cc2[nH]cnc2C[C@H]1c1nc(-c2cccc(C)c2)no1	13µM*
Cc1cccc(C(=O)Nc2ccc(-c3nnc4n3CCCC4)cc2)c1	-10%
COc1ccc(N2CCN(C(=O)CSc3n[nH]c(-c4ccccc4)n3)CC2)cc1	6%
COc1ccccc1OCc1nc2c(n1Cc1ccccc1)C(=O)N(Cc1ccccc1F)CCN2	i
Cc1ccc(F)c(OC2(C(=O)O)CCN(S(=O)(=O)c3cnn(C)c3)CC2)c1	-5%
SMILES	Pf Dd2 growth
COc1ccc(CN2CCOC[C@H]2c2ncc(-c3ccc(C)cc3)[nH]2)cc1	-1%[44.1 µM]
Cc1noc(C)c1[S+](=O)([O-])N1CCc2nc(C(C)C)nc(-c3ccc(Cl)cc3)c2CC1	10%
CCNC(=O)c1cccnc1OC1CCN(Cc2ccccn2)C1 (stereo not given)	i
Cc1ccccc1CN1CCCC(CCNS(=O)(=O)C2CC2)C1 (stereo not given)	10µM*
COc1ccc(-c2cc(N3CCN(C(=O)c4cccc(Br)c4)CC3)n[nH]2)cc1	-5%
COc1cc(C(=O)N2CCCn3nc(CO)cc3C2)c2ccccc2n1	-12%
CCn1cc(S(=O)(=O)NCCc2noc(COC)n2)cn1	29%
O=c1c2sc3ccccc3c2n(Cc2cccc(Cl)c2)c(=O)n1Cc1ccc(F)cc1	-17%
CCC(=O)N1CCC(N(C(=O)COC)C2CCOCC2)CC1	i
COC[C@@H]1CN(C(=O)c2ccccc2OC)C[C@H]1c1ccccn1	-24%
COc1ccc(C(=O)NC2CCN(c3cc(-c4ccccc4)[nH]n3)C2)c(C)c1 (stereo not given)	i
COc1cccc(-c2cnc3n[nH]c(-c4ccccc4)c3n2)c1	-23%[44.1 µM]
CCC1(CO)CCCN(CCCOc2ccc(C(N)=O)cc2)C1 (stereo not given)	-7%
COCCNc1ncccc1-c1noc([C@@H]2CCCN2Cc2ccccc2OC)n1	7.9µM*
Cc1ccc(-c2nnc(C3CN(C(=O)CC(C)C)CC34CCOCC4)o2)cc1 (stereo not given)	-17%
CN1CCC(Cc2ccc(C(=O)O)cc2)CC1	13%
COc1ccc2nc(C[C@@H]3C[C@@H](C(C)C)[C@H](CNC(=O)[C@@H]4CCCC[C@@H]4C(=O)O)C=C3C)[nH]c2c1	-24%
